# In PubChem BioAssay AID651871 (Sanford-Burnham Center for Chemical Genomics, 2012):
# Several values for one entry are separate records, joined by “and”; a condition that tells them apart may be missing. Equal entries are not always repeated.
# Tested on: H9c2
# Experiment: protection of cardiomyocytes from stress damage, SAR follow-up, cell-based, panel, H9c2 and HL-1, ATP luminescence, set 2 (AID 651871);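 further: cells exposed to stressor for 2 h before ATP readout; reference of the scale not given here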
# Settings: H9c2/HL-1 cardiomyocytes, 2-deoxyglucose stress, with 2-deoxyglucose; run 10, at 79 µM (top of the series) unless noted
row,SMILES,activity (protection/inhibition)
1,COc1ccc2c(c1OC)C(=O)N1c3ccccc3C(=O)N(Cc3cccc(Cl)c3Cl)C21 (stereo not drawn),76% and 73.8% and -3.2%
2,CCOC(=O)c1cccc(NC(=O)CNC(=O)c2cc(-c3cc(OC)c(OC)c(OC)c3)nc3ccccc23)c1,"82.3% [run 10, at 39.5 µM]"
3,COc1ccc2nc(-c3cc(OC)c(OC)c(OC)c3)cc(C(=O)NCC(=O)Nc3ccc(C(C)=O)cc3)c2c1,78.3%
